In PubChem BioAssay one finds z-score data, which are given here for 35 molecules.

The structures appear in SMILES notation. Activity calls are given as the source filed them.

Sequence of NADPH oxidase 2 (Homo sapiens) (P04839 whole entry, looked up): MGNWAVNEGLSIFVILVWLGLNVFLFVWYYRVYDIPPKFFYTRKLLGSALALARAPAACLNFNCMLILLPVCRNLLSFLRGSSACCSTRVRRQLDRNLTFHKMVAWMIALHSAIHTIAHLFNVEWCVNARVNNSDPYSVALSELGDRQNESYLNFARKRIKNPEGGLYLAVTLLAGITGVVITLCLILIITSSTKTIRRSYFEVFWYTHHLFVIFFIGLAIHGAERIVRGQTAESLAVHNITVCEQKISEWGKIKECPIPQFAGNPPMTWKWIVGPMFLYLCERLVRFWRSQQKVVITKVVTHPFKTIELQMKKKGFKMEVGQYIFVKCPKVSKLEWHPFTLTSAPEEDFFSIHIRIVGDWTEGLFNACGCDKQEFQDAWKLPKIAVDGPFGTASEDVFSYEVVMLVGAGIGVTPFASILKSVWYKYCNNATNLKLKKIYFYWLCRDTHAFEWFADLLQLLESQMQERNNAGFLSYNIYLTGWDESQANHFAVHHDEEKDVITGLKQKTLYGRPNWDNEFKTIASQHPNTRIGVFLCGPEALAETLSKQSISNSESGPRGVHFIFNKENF

Test system in the first assay: not listed separately
Description: S6 kinase pathway phospho-S6 level changes – cell-based, A549, cytoblot, luminescence, serum-stimulated, primary screen (AID 1158).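 Note: serum-stimulated A549 lung adenocarcinoma cells; signal is phosphorylated S6 detected by cytoblot immunostaining with HRP secondary.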 The conditions noted are these: 5 h, higher = more signal.
Regarding `CCCCCCc1nc(-c2ccc(-c3ccc(Cl)c(Cl)c3)o2)cc2c1[Si](C(C)C)(C(C)C)OC2`, the z-score worked out at 1.6.

As for `COC(=O)[C@H](Cc1ccccc1)N1CC2=CCCC=C[C@@H]2[C@H]1[C@H](O)Cc1ccccc1`, the z-score was -0.232.

Regarding `COC(=O)[C@@]1(Cc2ccc(F)cc2)[C@H]2c3cc(C(=O)N4CCCC4)n(CCc4ccccn4)c3C[C@H]2CN1C(=O)c1ccccc1`, the z-score was -0.697.

Molecule `O=C1N(CCS(=O)(=O)c2ccccc2)c2ccccc2C[C@]12N=C(c1ccc(OCCCO)cc1)O[C@@H]2c1ccccc1` yielded a z-score of -0.18.

Consider `C=CCN1C(=O)[C@]2(O[C@H](CCn3cc([C@H](O)c4ccccc4)nn3)[C@@H]([Si](C)(C)c3ccc(OC)cc3)[C@@H]2C)c2cc(NC(=O)c3ccc(OC)cc3)ccc21`, for which the z-score is -0.0732.

For `C=C(COC)C(=O)CC[C@@H](OC(C)=O)c1ccccc1OCCO`, the z-score came out at 0.846.

In turn, `COC(=O)[C@@]1(Cc2ccc(F)cc2)[C@H]2c3cc(C(=O)N4CCCC4)n(Cc4ccccn4)c3C[C@H]2CN1C(=O)c1ccccc1` gave a z-score of 0.0347.

Regarding `C=CCOC(=O)[C@@H]1[C@H]2C(=O)O[C@H](c3ccccc3)[C@H](c3ccccc3)N2[C@H](c2ccc(OCCOC(=O)[C@H]3C[C@H]4C(=O)NCC(=O)N4[C@H]3c3cccc(OCCO)c3)cc2)[C@@]12C(=O)Nc1ccc(I)cc12`, the z-score amounted to 0.117.

The molecule `COC(=O)C[C@H]1O[C@@]2(C[C@@H]1[Si](C)(C)C)C(=O)N(C)c1ccccc12` yielded a z-score of 0.953.

`CN(C)CCCC[C@@H]1NC(=O)[C@@H]2C[C@H](C(=O)NCCCCCCNC(=O)CS)[C@H](c3ccc(O)cc3)N2C1=O` yielded a z-score of 0.58.

In turn, `CCOC(=O)C1=CC[C@@H](c2ccc(OC)cc2)N(S(=O)(=O)c2ccc(C)cc2)[C@H]1CC` registered a z-score of 1.27.

As to `C=C(CCCC)/C(=C/C[C@H](OC(=O)c1ccncc1)c1ccc(OCCO)cc1)c1cnc2ccccc2c1`, the z-score is -0.594.

`COC(=O)[C@@]1(Cc2ccc(F)cc2)[C@H]2c3cc(C(=O)N4CCCC4)n(Cc4cc(F)cc5c4OCOC5)c3C[C@H]2CN1C(=O)c1ccccc1` came in with a z-score of 0.0568.

For `C=C(CCCC)C(=O)CC[C@H](OC(=O)c1ccccc1-c1ccccc1C(=O)O)c1ccc(OCCO)cc1`, the z-score was -0.265.

As for `C[N+](C)(C)CCCCNC(=O)[C@H]1C[C@H]2C(=O)N[C@@H](Cc3ccccc3)C(=O)N2[C@H]1c1cccc(OCCO)c1`, the z-score came out at 0.17.

The next assay concerns the target NADPH oxidase 2 (Homo sapiens) (UniProt P04839). The assay can be described thus: compounds shifting NOX2 Amplex Red fluorescence – cell-based, HEK293-NOX2, PMA-stimulated, NOX inhibitor project, primary screen (AID 1159). Note: test concentration not given here. To be noted: 45 min, higher = more signal, called active from +8 up or from −8 down.
On to `COC(=O)C(CC#Cc1ccc2c(c1)[C@]1(C(=O)N2)[C@H](C(=O)NC[C@H](O)c2ccccc2)[C@H]2C(=O)O[C@H](c3ccccc3)[C@H](c3ccccc3)N2[C@@H]1c1ccccc1OCCO)C(=O)OC`, for which the z-score was 0.504 (inactive).

With `CN(C)CCCNC(=O)[C@@]1(Cc2ccccc2I)c2ccccc2C(=O)N(C2CCCCC2)[C@H]1c1ccc(CO)cc1`, the z-score is -9.9 (active).

Take `CN1C(=O)C2C=CC(C(O)c3ccc(-c4ccccc4)s3)N(NC(=O)OC(C)(C)C)C2C1=O` (stereo not given): the z-score is -0.0373 (inactive).

As to `CCCNC(=O)[C@@]1(Sc2ccc(C)cc2)CC(=O)N(Cc2ccccc2Cl)[C@@H]1c1ccc(CO)cc1I`, the z-score is 1.24 (inactive).

In the case of `CN(C)c1ccc(C(O)C2C=CC3C(=O)N(Cc4ccccc4)C(=O)C3N2n2cnnc2)cc1` (stereo not given), the z-score is 0.683 (inactive).

For the molecule `C[C@@H]1ON(c2ccccc2)[C@H](c2ccccc2)[C@H]1C(=O)O`, the z-score was -0.436 (inactive).

With `O=C1[C@H]2C=C(I)[C@H](C[C@@H]2c2ccccc2)[C@@]12CO2`, the z-score was -0.66 (inactive).

Take `C=CCC(OC(C)=O)[C@@H]1[C@@H](N(Cc2ccc(-c3cccc(C(F)(F)F)c3)o2)C(=O)c2ccc(-c3ccccc3)cc2)c2cc(OCCCO)ccc2N1C(=O)c1ccc2ccccc2c1` (stereo not given in full): the z-score was -1.99 (inactive).

`O=C(NCc1ccc(F)cc1)[C@H]1C[C@H]2C(=O)N3CCC[C@H]3C(=O)N2[C@H]1c1ccc(O)cc1`: the z-score is -1.35 (inactive).

For the molecule `N#Cc1ccc(NN2C(C(O)C3CC=CCC3)C=CC3C(=O)N(c4ccccc4)C(=O)C32)cc1` (stereo not given), the z-score was -1.21 (inactive).

For the molecule `CCCNC(=O)[C@@]1(c2ccc([N+](=O)[O-])cc2)CC(=O)N(C(C)C)[C@@H]1c1ccc(CO)cc1`, the z-score is -0.144 (inactive).

Turning to `CC(C)N1C(=O)C[C@@](C(=O)NCCN2CCOCC2)(c2ccc([N+](=O)[O-])cc2)[C@H]1c1ccc(CO)cc1`, the z-score was -0.54 (inactive).

With `C[N+](C)(C)CCCC[C@@H]1NC(=O)[C@H]2C[C@@H](C(=O)NCCCCCNC(=O)CS)[C@@H](c3cccc(OCCO)c3)N2C1=O`, the z-score was 1.94 (inactive).

Turning to `[N-]=[N+]=Nc1ccccc1[C@@H]1OC(c2ccc(OCCCO)cc2)=N[C@]1(Cc1ccccc1)C(=O)NCCN1CCOCC1`, the z-score was -3.29 (inactive).

Regarding `CCOC(=O)C[C@H]1[C@H](OC(=O)c2ccccc2-c2ccccc2)[C@@H](NC(=O)C2CCCCC2)c2cc(OCCCO)ccc2N1C(=O)c1ccc2ccccc2n1`, the z-score is 0.618 (inactive).

On to `NC(=O)N1C(=O)C2C(C1=O)C1C=C(CCCO)C2C(c2ccc(CN3CCCC3)cc2)N1Cc1sc2ccccc2c1Cl` (stereo not given), for which the z-score is -0.101 (inactive).

On to `CC(C)(C)N1CC=CC23O[C@@H]4/C=C\CCCOC(=O)C4[C@H]2C(=O)N(CCCO)[C@@H]3C1=O` (stereo not given in full), for which the z-score is 1.63 (inactive).

With `CC(C)N1C(=O)c2ccccc2[C@](C)(C(=O)NCC(F)(F)F)[C@@H]1c1ccc(CO)cc1`, the z-score was 0.91 (inactive).

Turning to `COc1ccc(C#Cc2ccc3c(c2)[C@]2(C(=O)N3)[C@H](C(=O)O)[C@H]3C(=O)O[C@H](c4ccccc4)[C@H](c4ccccc4)N3[C@@H]2c2ccccc2OCCO)cc1`, the z-score is 2.09 (inactive).

As for `CCCCCC1=C2CNC(Cc3ccccc3)(C(=O)OC)C=C2C(C)C1=O` (stereo not given), the z-score is -0.733 (inactive).

Take `CCCCCCc1nc(-c2ccc(-c3ccc(Cl)c(Cl)c3)o2)cc2c1[Si](C(C)C)(C(C)C)OC2`: the z-score is -5.23 (inactive).

As to `COC(=O)[C@H](Cc1ccccc1)N1CC2=CCCC=C[C@@H]2[C@H]1[C@H](O)Cc1ccccc1`, the z-score is -0.286 (inactive).

In the case of `COC(=O)[C@@]1(Cc2ccc(F)cc2)[C@H]2c3cc(C(=O)N4CCCC4)n(CCc4ccccn4)c3C[C@H]2CN1C(=O)c1ccccc1`, the z-score is 0.557 (inactive).

Turning to `O=C1N(CCS(=O)(=O)c2ccccc2)c2ccccc2C[C@]12N=C(c1ccc(OCCCO)cc1)O[C@@H]2c1ccccc1`, the z-score is -0.304 (inactive).

On to `C=CCN1C(=O)[C@]2(O[C@H](CCn3cc([C@H](O)c4ccccc4)nn3)[C@@H]([Si](C)(C)c3ccc(OC)cc3)[C@@H]2C)c2cc(NC(=O)c3ccc(OC)cc3)ccc21`, for which the z-score was 0.51 (inactive).

`C=C(COC)C(=O)CC[C@@H](OC(C)=O)c1ccccc1OCCO`: the z-score was -1.51 (inactive).

`COC(=O)[C@@]1(Cc2ccc(F)cc2)[C@H]2c3cc(C(=O)N4CCCC4)n(Cc4ccccn4)c3C[C@H]2CN1C(=O)c1ccccc1`: the z-score is 0.553 (inactive).

On to `C=CCOC(=O)[C@@H]1[C@H]2C(=O)O[C@H](c3ccccc3)[C@H](c3ccccc3)N2[C@H](c2ccc(OCCOC(=O)[C@H]3C[C@H]4C(=O)NCC(=O)N4[C@H]3c3cccc(OCCO)c3)cc2)[C@@]12C(=O)Nc1ccc(I)cc12`, for which the z-score was 1.54 (inactive).

On to `COC(=O)C[C@H]1O[C@@]2(C[C@@H]1[Si](C)(C)C)C(=O)N(C)c1ccccc12`, for which the z-score is -0.465 (inactive).

With `CN(C)CCCC[C@@H]1NC(=O)[C@@H]2C[C@H](C(=O)NCCCCCCNC(=O)CS)[C@H](c3ccc(O)cc3)N2C1=O`, the z-score was 0.559 (inactive).

`CCOC(=O)C1=CC[C@@H](c2ccc(OC)cc2)N(S(=O)(=O)c2ccc(C)cc2)[C@H]1CC`: the z-score is 0.0165 (inactive).

Turning to `C=C(CCCC)/C(=C/C[C@H](OC(=O)c1ccncc1)c1ccc(OCCO)cc1)c1cnc2ccccc2c1`, the z-score is -0.0888 (inactive).

Take `COC(=O)[C@@]1(Cc2ccc(F)cc2)[C@H]2c3cc(C(=O)N4CCCC4)n(Cc4cc(F)cc5c4OCOC5)c3C[C@H]2CN1C(=O)c1ccccc1`: the z-score was -0.332 (inactive).

Turning to `C=C(CCCC)C(=O)CC[C@H](OC(=O)c1ccccc1-c1ccccc1C(=O)O)c1ccc(OCCO)cc1`, the z-score is 0.135 (inactive).

Take `C[N+](C)(C)CCCCNC(=O)[C@H]1C[C@H]2C(=O)N[C@@H](Cc3ccccc3)C(=O)N2[C@H]1c1cccc(OCCO)c1`: the z-score was -0.423 (inactive).
